C diff growth = inhibitors of Clostridium difficile growth; actives 0.25% (n = 86,000); Clostridium difficile clinical isolate growth, OD600, 24 h; active compounds read low; growth activity, negative = inhibition, % at 16 µg/mL (by protocol);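 active = mean growth activity at or below -80% and every replicate also at or below -80%; inconclusive = mean at or below -80% but some replicate above -80%; inactive = mean growth activity above -80%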;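 also: 0% = DMSO wells and -100% = levofloxacin 16 µg/mL wells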
T cruzi growth-1 = T. cruzi proliferation inhibition; actives 5.9% (n = 77,000); T. cruzi beta-gal in NIH3T3, GalScreen luminescence, 90 h; AID 624255; inhibition, % at 8.34 µM;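 active = mean inhibition above about 93%, with at least 55% of replicates each passing it, limit read from the data, passing the limit was not always enough; inconclusive = only one of those two conditions holds; inactive = neither condition holds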
Pf Dd2 growth = blocks growth of Plasmodium falciparum Dd2 parasites; P. falciparum Dd2 growth, SYBR Green, 72 h; active compounds read low; activity change, % at 10 µM; actives 2.3% (n = 94,000); AID 1159554; in the data active = activity change below about -80%; inconclusive = no clear call, values can overlap the other calls
T cruzi growth-2 = blocks T. cruzi growth in NIH3T3 host cells. shares compounds with T cruzi growth-1. T. cruzi beta-gal in NIH3T3, GalScreen luminescence, 90 h. inhibition, % at 8.35 µM. actives 72% (n = 5,600);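 active = mean replicate inhibition above about 95% and at least 55% of replicates individually reaching it, limit read from the data; inconclusive = only one of the two criteria is met; inactive = neither criterion is met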
T cruzi growth-3 = inhibitors of T. cruzi proliferation. shares compounds with T cruzi growth-1. T. cruzi beta-gal in NIH3T3, GalScreen luminescence, 90 h. inhibition, % at 2.09 µM. actives 21% (n = 5,600). AID 651740;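 active = mean inhibition above about 95%, with at least 55% of replicates also reaching it, limit read from the data; inconclusive = meets just one of the two conditions; inactive = meets neither condition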;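 also: plate controls were neutral control median for no effect and positive control median for full effect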
3T3 cytotox = kills mouse NIH/3T3 fibroblasts | shares compounds with T cruzi growth-1 | NIH/3T3 viability, CellTiter-Glo ATP luminescence, 90 h | cytotoxicity (signal decrease), % at 8.35 µM | actives 14% (n = 5,600) | AID 651742;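 active = mean signal decrease across replicates above about 35% based on untreated-well scatter, with enough replicates individually passing, limit read from the data; inconclusive = no rule stated though some were filed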;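 also: 0% = median of neutral control wells and 100% = median of positive control wells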
NIH3T3 tox 2 = kills mouse NIH/3T3 fibroblasts; inhibition, % at 24.9 µM; AID 651744; shares compounds with T cruzi growth-1; actives 56% (n = 5,600); NIH/3T3 viability, CellTiter-Glo ATP luminescence, 90 h;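 active = mean loss of cell viability signal at or above a set limit, and enough replicates individually reaching it; inconclusive = meets only the mean limit or only the replicate share; inactive = meets neither condition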;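 also: 0% = median of neutral control wells and 100% = median of positive control wells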
Numbers without * were called inactive; ? = inconclusive; nt = no result given. Hits are enriched below; roughly 6.8% of the tested compounds scored in any of these assays.

SMILES | C diff growth | T cruzi growth-1 | Pf Dd2 growth | T cruzi growth-2 | T cruzi growth-3 | 3T3 cytotox | NIH3T3 tox 2
COc1ccc(S(=O)(=O)Nc2ccc3c(c2)C(=O)N([C@@H](C)CO)C[C@@H](C)[C@@H](CN(C)S(=O)(=O)c2ccc(C)cc2)OCCCC[C@H](C)O3)cc1 | nt | nt | -79 | nt | nt | nt | nt
C[C@@H]1CN([C@H](C)CO)C(=O)c2cc(NS(=O)(=O)c3ccc(F)cc3)ccc2O[C@@H]1CN(C)Cc1ccc(-c2ccccc2)cc1 | 18 | 92 | 6 | nt | nt | nt | nt
O=C(Nc1ccc2c(c1)OCO2)N[C@@H]1CC[C@@H](CC(=O)N2CCN(c3ccccc3)CC2)O[C@H]1CO | -3 | -8 | 4 | nt | nt | nt | nt
COc1ccc2c3c(n(C)c2c1)[C@@H](CO)N(C(=O)Cc1ccccc1)CC31CN(C(=O)Cc2ccccc2)C1 | 10 | nt | -32 | nt | nt | nt | nt
Cc1ccc(S(=O)(=O)N(C)C[C@@H]2OCCCC[C@H](C)Oc3ccc(NC(=O)c4ccccc4)cc3C(=O)N([C@H](C)CO)C[C@@H]2C)cc1 | nt | 95* | -72 | 104* | 55 | -14 | ?
Cn1cnc(S(=O)(=O)N[C@@H]2CC[C@@H](CC(=O)Nc3ccccc3)O[C@H]2CO)c1 | 3 | nt | nt | nt | nt | nt | nt
C[C@H](CO)N1C[C@H](C)[C@@H](CN(C)Cc2ccncc2)Oc2ccc(NC(=O)Cn3cnnn3)cc2CC1=O | -4 | 18 | 8 | nt | nt | nt | nt
CN(C)C(=O)C[C@@H]1CC[C@H](NC(=O)C2CCOCC2)[C@@H](CO)O1 | nt | 61 | 14 | nt | nt | nt | nt
N#C[C@@H]1[C@@H](c2ccc(C#CC3(O)CCCC3)cc2)[C@@H](CO)N1C(=O)C1CCCCC1 | -9 | 97* | 9 | 110* | 84 | 23 | ?
C[C@H](CO)N1C[C@H](C)[C@@H](CN(C)C(=O)NC2CCCCC2)Oc2cc(C#Cc3cccc(F)c3)ccc2S1(=O)=O | nt | nt | 1 | nt | nt | nt | nt
C[C@H](CO)N1C[C@H](C)[C@H](CN(C)S(=O)(=O)c2ccccc2F)Oc2cc(C#Cc3cccc(F)c3)ccc2S1(=O)=O | 25 | 109* | -16 | 103* | 43 | 17 | 11
Cn1cnc(S(=O)(=O)N2C[C@H](O)COC[C@@H]3O[C@@H](CC(=O)NCc4cccc(F)c4)CC[C@H]32)c1 | -2 | 57 | nt | nt | nt | nt | nt
Cc1noc(C)c1NC(=O)N[C@H]1C=C[C@H](CC(=O)N2CCCCC2)O[C@@H]1CO | 4 | -29 | 12 | nt | nt | nt | nt
CN1C(=O)c2cc(NC(=O)c3ccc(F)c(F)c3)ccc2OC[C@H]2O[C@H](CC(=O)N[C@H]3CCN(Cc4ccccc4)C3)CC[C@@H]21 | 11 | 108* | nt | 49 | 84 | -15 | -1
CC(C)CC#Cc1ccc([C@H]2[C@@H](CO)N3CCCCN(C(=O)Nc4ccccc4)C[C@@H]23)cc1 | -13 | 106* | -4 | 98* | 103* | 21 | 87*
COc1ccc2c3c([nH]c2c1)[C@H](CO)N(C(=O)c1cccnc1)CC31CCN(Cc2cccnc2)CC1 | -2 | nt | -6 | nt | nt | nt | nt
CC(=O)N1CCCCN2[C@H](C1)[C@H](c1ccc(C#Cc3ccccc3F)cc1)[C@@H]2CO | -1 | 75 | 18 | nt | nt | nt | nt
C[C@H]1CCCCO[C@H](CN(C)C(=O)Nc2cccc3ccccc23)[C@@H](C)CN([C@@H](C)CO)C(=O)c2cc(NS(=O)(=O)c3ccc(F)cc3)ccc2O1 | -5 | 88 | -63 | nt | nt | nt | nt
C[C@@H]1CN([C@@H](C)CO)C(=O)c2cc(NC(=O)Nc3ccccc3)ccc2O[C@@H](C)CCCCO[C@H]1CN(C)Cc1ccc(Cl)c(Cl)c1 | nt | 69 | -75 | nt | nt | nt | nt
CCCC#Cc1ccc([C@H]2[C@H](CO)N3CCCCN(S(=O)(=O)Cc4ccccc4)C[C@@H]23)cc1 | 55 | 97* | -34 | 101* | 61 | 39* | 104*
Cc1noc(C)c1NC(=O)Nc1ccc2c(c1)C(=O)N([C@@H](C)CO)C[C@@H](C)[C@H](CN(C)C(=O)Nc1ccc(C(F)(F)F)cc1)OCCCC[C@H](C)O2 | -4 | 17 | -40 | nt | nt | nt | nt
COc1ccc(CN(C)C[C@H]2OCCCC[C@H](C)Oc3ccc(NC(=O)Nc4ccccc4)cc3C(=O)N([C@@H](C)CO)C[C@@H]2C)cc1 | 4 | 106 | 25 | nt | nt | nt | nt
COc1cccc(S(=O)(=O)N(C)C[C@H]2Oc3cc(C#CCC(C)C)ccc3S(=O)(=O)N([C@@H](C)CO)C[C@H]2C)c1 | 7 | ? | -77 | 96* | 112* | 18 | 66*
CC(C)C#Cc1ccc([C@H]2[C@H](CO)N3CCCCN(C(=O)Nc4ccccc4)C[C@@H]23)cc1 | 13 | 32 | -15 | nt | nt | nt | nt
C[C@@H](NC(=O)[C@H]1N[C@H]2c3ccc(-c4ccncc4)c(=O)n3C[C@H]2[C@@H]1CO)c1ccccc1 | 4 | 58 | -3 | nt | nt | nt | nt
SMILES | C diff growth | T cruzi growth-1 | Pf Dd2 growth | T cruzi growth-2 | T cruzi growth-3 | 3T3 cytotox | NIH3T3 tox 2
C[C@@H]1CN([C@H](C)CO)C(=O)c2cc(N(C)C)ccc2O[C@@H](C)CCCCO[C@H]1CN(C)C(=O)Nc1ccc(C(F)(F)F)cc1 | 3 | 41 | -60 | nt | nt | nt | nt
COc1ccc(S(=O)(=O)Nc2cccc3c2O[C@@H](CN(C)Cc2ccc(C(=O)O)cc2)[C@@H](C)CN([C@H](C)CO)C3=O)cc1 | nt | 101* | 6 | -30 | 3 | 0 | 5
CCNC(=O)C[C@@H]1CC[C@@H]2[C@H](COc3ccc(NC(=O)c4ccc5c(c4)OCO5)cc3C(=O)N2C)O1 | -8 | -40 | -40 | nt | nt | nt | nt
C[C@H]1CN([C@@H](C)CO)C(=O)c2cc(C#Cc3ccccc3)cnc2O[C@H]1CN(C)S(=O)(=O)c1ccccc1F | 2 | 85 | -59 | nt | nt | nt | nt
C[C@H]1CCCCO[C@H](CN(C)C(=O)C2CCCCC2)[C@@H](C)CN([C@@H](C)CO)C(=O)c2cc(NC(=O)Nc3cccc4ccccc34)ccc2O1 | -8 | ? | -75 | 98* | 104* | 9 | 29
COc1ccc(NC(=O)N(C)C[C@@H]2Oc3ncc(/C=C/c4ccccc4)cc3C(=O)N([C@H](C)CO)C[C@@H]2C)cc1 | 6 | ? | -57 | nt | nt | nt | nt
CNC[C@@H]1Oc2c(NS(=O)(=O)c3ccc(C)cc3)cccc2C(=O)N([C@@H](C)CO)C[C@@H]1C | -1 | 9 | 44 | nt | nt | nt | nt
C[C@H](CO)N1C[C@H](C)[C@H](CN(C)C(=O)Cc2ccccc2)OCCCC[C@H](C)Oc2ccc(NC(=O)NC3CCCCC3)cc2C1=O | -22 | 13 | -12 | nt | nt | nt | nt
C[C@H](CO)N1C[C@H](C)[C@H](CN(C)Cc2ccncc2)Oc2ncc(C#CCN(C)C)cc2C1=O | 1 | -20 | 59 | nt | nt | nt | nt
O=C(C[C@@H]1C=C[C@@H](NC(=O)c2ccncc2)[C@H](CO)O1)Nc1ccc(-c2ccccc2)cc1 | -27 | -59 | -16 | nt | nt | nt | nt
O=C(c1cccc(F)c1)N1CCCCN2[C@@H](CO)[C@@H](c3ccc(-c4ccccc4)cc3)[C@@H]2C1 | 48 | 33 | -58 | nt | nt | nt | nt
O=C(C[C@@H]1CC[C@@H]2[C@H](COC[C@H](O)CN2C(=O)Nc2ccc(Cl)cc2)O1)NCCc1ccncc1 | 57 | 99* | 18 | 99* | 80 | 10 | -3
CN(C)C(=O)C[C@H]1C=C[C@@H](NC(=O)Nc2cccc(F)c2)[C@H](CO)O1 | 0 | 12 | -4 | nt | nt | nt | nt
